Laboratory results from PubChem BioAssay AID1727 (National Center for Advancing Translational Sciences (NCATS), 2009).
Active and inactive are the calls of the source. The call rests on the fitted dose curve; in most records, active means well fitted curve in the direction sought with a large enough effect; inactive means no such curve, though single readings can be large or run the other way.

target: Epidermal growth factor receptor (Homo sapiens) (UniProt P00533); assay: Assay for Inhibitors of the ERK Signaling Pathway using a Homogeneous Screening Assay: EGFR L858R Kinase Inhibition; conditions: EGFR L858R kinase biochemical inhibition assay; series mostly up to 65.8 µM
Sequence (P00533 whole entry L858R, looked up): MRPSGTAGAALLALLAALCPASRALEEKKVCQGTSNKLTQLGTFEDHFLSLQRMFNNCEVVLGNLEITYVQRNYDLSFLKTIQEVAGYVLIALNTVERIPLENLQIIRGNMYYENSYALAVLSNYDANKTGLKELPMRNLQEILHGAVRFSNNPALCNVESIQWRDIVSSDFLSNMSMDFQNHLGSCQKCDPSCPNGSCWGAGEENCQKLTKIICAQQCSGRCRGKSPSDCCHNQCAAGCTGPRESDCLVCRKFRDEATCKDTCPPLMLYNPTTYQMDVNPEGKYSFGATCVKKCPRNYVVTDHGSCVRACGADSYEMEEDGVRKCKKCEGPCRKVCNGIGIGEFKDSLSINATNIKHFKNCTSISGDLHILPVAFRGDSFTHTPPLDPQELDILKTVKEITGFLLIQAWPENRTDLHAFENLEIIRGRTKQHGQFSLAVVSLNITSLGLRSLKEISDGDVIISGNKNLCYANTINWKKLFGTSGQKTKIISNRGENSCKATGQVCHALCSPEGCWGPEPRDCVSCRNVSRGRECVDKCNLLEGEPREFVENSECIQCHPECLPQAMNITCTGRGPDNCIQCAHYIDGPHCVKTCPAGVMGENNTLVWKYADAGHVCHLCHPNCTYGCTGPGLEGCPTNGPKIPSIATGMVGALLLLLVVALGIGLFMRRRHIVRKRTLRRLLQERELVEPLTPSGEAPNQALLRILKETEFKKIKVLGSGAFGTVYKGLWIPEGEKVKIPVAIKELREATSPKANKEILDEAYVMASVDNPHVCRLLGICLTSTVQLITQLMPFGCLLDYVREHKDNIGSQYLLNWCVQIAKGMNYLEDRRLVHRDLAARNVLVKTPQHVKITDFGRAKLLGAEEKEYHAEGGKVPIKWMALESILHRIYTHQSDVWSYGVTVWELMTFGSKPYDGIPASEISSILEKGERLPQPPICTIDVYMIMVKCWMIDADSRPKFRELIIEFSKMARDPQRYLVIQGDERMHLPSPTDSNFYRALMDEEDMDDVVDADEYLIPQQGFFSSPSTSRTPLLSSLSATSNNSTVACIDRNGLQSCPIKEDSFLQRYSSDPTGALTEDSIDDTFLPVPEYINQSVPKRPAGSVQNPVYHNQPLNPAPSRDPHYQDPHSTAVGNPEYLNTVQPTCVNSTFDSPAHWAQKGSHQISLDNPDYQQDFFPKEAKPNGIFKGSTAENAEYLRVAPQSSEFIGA
From the text: qHTS Assay for Inhibitors of the ERK Signaling Pathway using a Homogeneous Screening Assay
NIH Chemical Genomics Center [NCGC]
NIH Molecular Libraries Screening Centers Network [MLSCN]
Assay Submitter (PI): Dr. Wei Zheng, NCGC/NIH
The Ras/extracellular-signal-regulated kinase (ERK) mitogen activated protein (MAP) kinase signaling pathway (ERK1/2 cascade) plays is a key role in transmitting signals from the cell surface to the nucleus (Nishida and Gotoh 1993; Chang and Karin, 2001). The cascade is initiated by the small G-protein Ras, which recruits Raf […], where activation occurs. Alternatively, this pathway can be activated by elevating intracellular cAMP.
Activation of the ERK pathway is essential in increased cell division and cell survival. Sustained and constitutive activation of the ERK pathway, however, has been linked to uncontrolled cell proliferation, increased cell survival, and tumor progression. Thus, the ERK has been as an attractive target for cancer chemotherapy in the past few years (Sebolt-Leopold and Herrera, 2004). Given its physiological and pathological importance, assessment of ERK phosphorylation has been broadly performed in both basic research and drug discovery. Most assays for the measurement of ERK phosphorylation use the antibody-based detection methods, such as western blot and ELISA. These assays require multiple reagent additions with cell wash steps and are not suitable for high-throughput screening.
The current cell-based ERK phosphorylation assay was performed using AlphaScreen platform. AlphaScreen is a two bead-based proximity-dependent chemical energy transfer luminescent assay platform. The assay reagents (ERK SureFire(TM) kit) were supplied from TGR BioSciences (Australia). […]
The HTRF kinase assay (components supplied as kit by Cisbio) was chosen for the EGFR and EGFR mutant enzyme assays that applied the time resolved fluorescence resonance energy transfer (TR-FRET) principle. […]

Row | Compound | outcome
1 | CCn1nc(-c2ccccc2)nc2c(=O)n(C)c(=O)nc1-2 | inactive
2 | Cc1nc2c(=O)n(C)c(=O)nc-2n(C)n1 | inactive
3 | CN1CCN(c2cccc3c2C(=O)c2ccccc2C3=O)CC1 | inactive
